This passage reports PBM binding z-score results from the supplement of paper PMC6555819.

For the first test, the system named is RARg homodimer (NR concentration 270 nM). The test is described as follows: PBM binding z-score (relative to random genomic background probes); higher = stronger binding; sequences stand for … in GC…GCGATTGACAGCGTAGAATGAAGG
The procedure, abridged: (§1)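 For binding z-scores, the reference was random background probes on custom Agilent 4×180K protein-binding microarrays. These arrays were incubated 1 h with ligand-free nuclear receptor dimers in PBS pH 7.4, 2% milk, 0.02% Triton X-100, 1 mM DTT, 0.2 mg/mL BSA and 0.4 mg/ml salmon testes DNA. Fluorescence was scanned after antibody detection of each partner (one per run) and regression-normalized.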
In turn, ATACCAAGGTGATCGTGAGGTCTTTGATACTAAC came in with a PBM binding z-score of 0.392.

On to CCTAGCAGGCAAATCTGGGTCACTCAAGGCTTGA, for which the PBM binding z-score is 0.802.

Sequence ATCTCTAGGTAAGACTCAGTTCAGTGCAGAACGC registered a PBM binding z-score of 0.29.

CCTCGGAGGATAGAAGGTCAGAGCTGTCCGCTTT registered a PBM binding z-score of 2.05.

On to CCAGACAGGTGAAAGGTTACTCAGTCTGGTACGC, for which the PBM binding z-score stood at 1.52.

GCTTATAGATCAAGGTTAAGAAAGACTAAGCTAA returned a PBM binding z-score of 0.552.

Regarding GCTGCTAGGTCAGGTTAGTCAGCTAACGGGTACG, the PBM binding z-score was determined as 3.82.

TCATATAGGTAAAGGTCAAAGTCGAACGATATGA registered a PBM binding z-score of 5.87.

In the case of CCTGCTAGGTCAATGGTCACCTAAAGCAGCTCGC, the PBM binding z-score worked out at 4.05.

As to GCAAACAGGTGAAACGCAGGTAACTCAGGGTGGC, the PBM binding z-score amounted to 0.0633.

On to ATCGAAAAGTCGTGAGGTGAGTATACAGAAAGGC, for which the PBM binding z-score was 0.564.

Turning to AATACAGGGTCATCGAAGGCCAGAGTACGCACAG, the PBM binding z-score stood at 5.31.

As for CCTACTGGGCCGAAGGTCATTGATTCCAATGCTC, the PBM binding z-score was found to be 2.53.

As to CTTACTGGGCCAAGGTCATTGATCAGTCAAAGCA, the PBM binding z-score is 3.2.

CAGCCTAGGTCAGGGCCAGTATAGGAGGAACGTT returned a PBM binding z-score of 3.8.

Turning to AGCGAAAGGTCGACGAGGTGAGTATACACCGTTT, the PBM binding z-score stood at 4.03.

Sequence GCTAGCAGGCCATTTAGGTCACTCAATGACGGGC returned a PBM binding z-score of 1.75.

The sequence ACTAGCAGGCCAACGGTCACTCAAGATTAGTCCG registered a PBM binding z-score of 1.57.

Consider CGTCCAAGGTCATAGGACGTCAGTGAAGACAGAT, for which the PBM binding z-score was 5.4.

As for CCTCGGAAGACAGAAGGTCAGAGCTGTCCGCTTT, the PBM binding z-score is 2.32.

Take GCATATAGGTAATACAAGGCGAAAGTCCGATTGT: the PBM binding z-score came out at 0.326.

GCAGACAGGTGATACGCAGGTAACTCAGGGTGGC registered a PBM binding z-score of -0.0165.

Regarding AGGATGAGGTTATTAAGATCAGGGAATTGCGGTC, the PBM binding z-score was 1.1.

CCGACTGGGGCATAAGGTTATCATAAGCCAGCCC yielded a PBM binding z-score of 0.973.

For the sequence ACAGACCGGTGATGAAGGTAACTCAGGCTATCAT, the PBM binding z-score worked out at 0.11.

CGAACTAGGACAGAACAGGACAGTGAAGGATGAT showed a PBM binding z-score of 0.538.

In the case of CGTCCAAGGTCACAGGTCAGTGAAGAGATGACGG, the PBM binding z-score worked out at 7.51.

In turn, CTCGAAAGGTCGGTTGAGGTGTGTATACGGATAA registered a PBM binding z-score of 2.27.

CGAACTAGGTCAAGCACAGTGAATCTCCGCACGC returned a PBM binding z-score of 4.61.

Turning to ATAGAAAGGTCGTGAGGTGAGTATACAGAAAGGC, the PBM binding z-score is 4.01.

TCAGACAGGTGAGGGTAACTCAGGTACGCAGTCG yielded a PBM binding z-score of 0.485.

For CCTATTAGTTCACCATAAGGGCAACCGAAGCTCG, the PBM binding z-score came to 2.61.

With AATACAGGGTCACTAGGCCAGAGTTGGTACGAAT, the PBM binding z-score was 5.06.

On to CCTACTGGGCCAAAAAGGTCATTCATGCCGATAA, for which the PBM binding z-score amounted to 5.18.

CAAACTAGGTCAAGGTCAAAATCGGTTTGTGCCA registered a PBM binding z-score of 6.36.

On to AGAATGAGGTTATACGTAGATCATGGAAGAAAGT, for which the PBM binding z-score was found to be 1.29.

Take GCTTACGGGCCAAAGGTTATAGCATGAATAGAAT: the PBM binding z-score turned out to be 1.04.

TCGAGTTGGTTAGGGGCATTCAGAATGGCGTCGA yielded a PBM binding z-score of -0.398.

Take TATACAGGGTCAAAGGCGAGAGTACGAATGTCGA: the PBM binding z-score stood at 5.04.

A further test relates to RXRa DBDmut IVT, anti-RXR (DBD mutation: RXRa K156A/R161A, NR concentration 90 nM). Described as above. Summed up:
as §1
For the sequence ATACCAAGGTGATCGTGAGGTCTTTGATACTAAC, the PBM binding z-score was determined as 0.0771.

Take CCTAGCAGGCAAATCTGGGTCACTCAAGGCTTGA: the PBM binding z-score worked out at 0.0934.

The sequence ATCTCTAGGTAAGACTCAGTTCAGTGCAGAACGC came in with a PBM binding z-score of 0.644.

Turning to CCTCGGAGGATAGAAGGTCAGAGCTGTCCGCTTT, the PBM binding z-score is -0.11.

Take CCAGACAGGTGAAAGGTTACTCAGTCTGGTACGC: the PBM binding z-score was 0.385.

Regarding GCTTATAGATCAAGGTTAAGAAAGACTAAGCTAA, the PBM binding z-score was 0.345.

As for GCTGCTAGGTCAGGTTAGTCAGCTAACGGGTACG, the PBM binding z-score was found to be 0.579.

The sequence TCATATAGGTAAAGGTCAAAGTCGAACGATATGA had a PBM binding z-score of 1.9.

Consider CCTGCTAGGTCAATGGTCACCTAAAGCAGCTCGC, for which the PBM binding z-score was 2.07.

GCAAACAGGTGAAACGCAGGTAACTCAGGGTGGC registered a PBM binding z-score of -0.459.

Consider ATCGAAAAGTCGTGAGGTGAGTATACAGAAAGGC, for which the PBM binding z-score is -0.691.

Consider AATACAGGGTCATCGAAGGCCAGAGTACGCACAG, for which the PBM binding z-score is 3.38.

Take CCTACTGGGCCGAAGGTCATTGATTCCAATGCTC: the PBM binding z-score was found to be 0.398.

For the sequence CTTACTGGGCCAAGGTCATTGATCAGTCAAAGCA, the PBM binding z-score was 2.11.

CAGCCTAGGTCAGGGCCAGTATAGGAGGAACGTT returned a PBM binding z-score of -0.416.

In the case of AGCGAAAGGTCGACGAGGTGAGTATACACCGTTT, the PBM binding z-score came to 0.801.

In turn, GCTAGCAGGCCATTTAGGTCACTCAATGACGGGC had a PBM binding z-score of 0.101.

Take ACTAGCAGGCCAACGGTCACTCAAGATTAGTCCG: the PBM binding z-score is -0.139.

CGTCCAAGGTCATAGGACGTCAGTGAAGACAGAT: the PBM binding z-score is 3.74.

CCTCGGAAGACAGAAGGTCAGAGCTGTCCGCTTT yielded a PBM binding z-score of 0.101.

GCATATAGGTAATACAAGGCGAAAGTCCGATTGT: the PBM binding z-score was 0.52.

In turn, GCAGACAGGTGATACGCAGGTAACTCAGGGTGGC returned a PBM binding z-score of -0.589.

For the sequence AGGATGAGGTTATTAAGATCAGGGAATTGCGGTC, the PBM binding z-score was found to be 1.78.

CCGACTGGGGCATAAGGTTATCATAAGCCAGCCC came in with a PBM binding z-score of -0.174.

ACAGACCGGTGATGAAGGTAACTCAGGCTATCAT yielded a PBM binding z-score of -0.318.

Sequence CGAACTAGGACAGAACAGGACAGTGAAGGATGAT had a PBM binding z-score of -0.164.

In turn, CGTCCAAGGTCACAGGTCAGTGAAGAGATGACGG yielded a PBM binding z-score of 3.42.

CTCGAAAGGTCGGTTGAGGTGTGTATACGGATAA returned a PBM binding z-score of 0.858.

In turn, CGAACTAGGTCAAGCACAGTGAATCTCCGCACGC came in with a PBM binding z-score of 1.82.

For ATAGAAAGGTCGTGAGGTGAGTATACAGAAAGGC, the PBM binding z-score came out at 1.32.

As for TCAGACAGGTGAGGGTAACTCAGGTACGCAGTCG, the PBM binding z-score is 0.971.

CCTATTAGTTCACCATAAGGGCAACCGAAGCTCG: the PBM binding z-score stood at 2.82.

In turn, AATACAGGGTCACTAGGCCAGAGTTGGTACGAAT yielded a PBM binding z-score of 2.8.

Sequence CCTACTGGGCCAAAAAGGTCATTCATGCCGATAA gave a PBM binding z-score of 0.771.

Regarding CAAACTAGGTCAAGGTCAAAATCGGTTTGTGCCA, the PBM binding z-score is 2.64.

Take AGAATGAGGTTATACGTAGATCATGGAAGAAAGT: the PBM binding z-score stood at 1.74.

As for GCTTACGGGCCAAAGGTTATAGCATGAATAGAAT, the PBM binding z-score worked out at 0.36.

As for TCGAGTTGGTTAGGGGCATTCAGAATGGCGTCGA, the PBM binding z-score turned out to be 1.95.

On to TATACAGGGTCAAAGGCGAGAGTACGAATGTCGA, for which the PBM binding z-score worked out at 2.92.
